Only some compounds are listed: those with a hit (about 7% of all), similar ones and a draw of the others.
Integrin act MD: activates integrin-mediated alleviation for muscular dystrophy; alpha7betagal myoblasts, beta-gal FDG fluorescence, 48 h; Potency, µM (doses to about 38.3 µM), for the others: at the highest dose activation, actives largely listed as activators; hit rate 0.064% among 350,000;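 also: potency is read from the fitted curve at half-maximal effect; 100% = response of the positive control SU9516; nearly all actives have a fitted effect of over 60% in size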
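Alpha7betagal+/- myoblasts (passage 13) were plated 16-24 hr, then exposed to compounds (1:260 dilution of DMSO stock) for 48 hours at 37C. After MPER lysis, β-galactosidase reporter activity was read as FDG fluorescence (ex 480/em 540) after 30 minutes.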
D3 antag: antagonists of human D3 dopamine receptor; P35462; D3R cells, DiscoveRx beta-arrestin luminescence, antagonist mode; stronger effect = lower value; max response, negative = inhibition, %; hit rate 2.5% among 360,000; in the data active = max response below about -50%; inconclusive = no clear call, values can overlap the other calls; also: % is scaled to controls: 0 for no effect and ±100 for the full control effect
Target sequence (P35462 whole entry, looked up): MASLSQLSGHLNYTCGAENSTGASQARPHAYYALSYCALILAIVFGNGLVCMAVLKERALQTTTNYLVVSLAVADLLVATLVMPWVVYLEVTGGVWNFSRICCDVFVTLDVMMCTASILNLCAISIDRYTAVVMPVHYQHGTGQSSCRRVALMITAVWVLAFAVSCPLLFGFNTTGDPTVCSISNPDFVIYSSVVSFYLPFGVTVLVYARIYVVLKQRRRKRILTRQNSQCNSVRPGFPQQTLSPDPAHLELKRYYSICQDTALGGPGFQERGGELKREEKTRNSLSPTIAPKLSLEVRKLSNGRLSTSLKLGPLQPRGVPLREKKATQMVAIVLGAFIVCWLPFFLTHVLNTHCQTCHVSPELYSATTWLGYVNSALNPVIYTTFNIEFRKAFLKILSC
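Cells plated overnight at 1500 cells/well, then exposed to library compounds with dopamine controls for 90 minutes at 37 degrees C. DiscoveRx reagent added for 30–60 minutes at room temperature; luminescence read, quantitative HTS format.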
IL-1B inflam inh: inhibitors of inflammasome signaling (IL-1 beta secretion) | THP-1 LPS/ATP IL-1B secretion, AlphaLISA, 16 h; stronger effect = lower value | activity change, % at 57.5 µM | hit rate 4.7% among 360,000 | AID 743279; in the data active = activity change below about -50%; inconclusive = mostly about -30% to -49%; also: % is scaled to controls: 0 for no effect and ±100 for the full control effect
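Secreted IL-1B measured by AlphaLISA bead assay after 16 h compound exposure of THP-1 cells; compounds (final up to 57.5 uM) added 1 h before LPS (250 ng/mL) and ATP (1.25 mM) stimulation; lower signal means less secretion.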
D3 ag: activates the human D3 dopamine receptor | P35462 | D3R DiscoveRx beta-arrestin cells, luminescence, 90 min | max activation, % | hit rate 0.58% among 410,000 | AID 652048; in the data active = max activation above about 30%; also: 0% is about no effect
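Cells at 1500/well, incubated overnight, then treated with pinned compounds (dopamine as control) for 90 min at 37 degrees C. DiscoveRx reagent added for 30 - 60 minutes at room temperature; luminescence read.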
ATXN2 expr inh: ATXN2 expression inhibition | HEK-293 ATXN2-luciferase reporter, luminescence, 24 h | Potency, µM (highest dose often 57 µM), for inactives: top-dose activity change, negative = inhibition, most hits filed as inhibitors | hit rate 0.72% among 360,000; also: potency is read from the fitted curve at half-maximal effect; % is scaled to controls: 0 for no effect and ±100 for the full control effect; nearly all actives have a fitted effect of over 55% in size
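ATXN2-luciferase reporter cells (luciferase flanked by upstream and downstream ATXN2 gene portions) were treated 24 h at 37 °C with compounds at up to 57 uM. SteadyGlo luminescence gave expression; GF-AFC fluorescence gave viability.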
S2 tox: cell viability loss in ATXN counter-screen; S2 cells (HEK-293 line with an ATXN2-luciferase reporter) viability, CellTiter-Fluor protease fluorescence, 24 h; Potency, µM (titrated, usually from 56.7 µM), most hits filed as cytotoxic; hit rate 0.49% among 400,000; also: potency is read from the fitted curve at half-maximal effect; nearly all actives have a fitted effect of over 40% in size
An asterisk follows results filed as active; i = inactive; ? = inconclusive; . = no result given; [ ] = another dose, or the depositor's remark. Unless noted, calls follow the shape of the dose curve; as a rule, active = well fitted curve in the direction sought with a large enough effect; inconclusive = small, poorly fitted or top-dose-only effect, or another doubt; inactive = no such curve, though single readings can be large; an effect the other way counts as inactive or inconclusive.

SMILES | Integrin act MD | D3 antag | IL-1B inflam inh | D3 ag | ATXN2 expr inh | S2 tox
O=C(CN(C1CCCCC1)S(=O)(=O)c1ccc(F)cc1)NCC1CCCO1 (centres undefined) | -74% | ? | -106* | -18 | -6% | ?
CCc1nnc2c(NCc3ccccc3)nc3ccccc3n12 | . | . | . | 1 | 13% | i
Cc1ccc(C(=O)c2ccccc2C(=O)OCC(=O)Nc2cccc([N+](=O)[O-])c2)cc1 | -15% | 17 | -5 | -15 | 4% | i
COc1ccc(NC(=O)c2[nH]ncc2[N+](=O)[O-])cc1 | -9% | -6 | -21 | -2 | . | i
Cc1ccc2nc(SCC(=O)Nc3ccc(Cl)cc3)nc(=O)n2c1 | 9% | 13 | -23 | 3 | 9% | ?
O=C(CNC(=O)C1CCCCC1)NNC(=O)c1ccc(Cl)cc1Cl | 2% | -1 | 7 | 0 | 8% | i
CCOc1ccc(CCNC(=O)CCc2c(C)nc3c(-c4ccccc4)c(C)nn3c2C)cc1OCC | . | . | . | 15 | . | .
COc1ccc(N(C)S(=O)(=O)c2cccc(C(=O)NCC3CCCCC3)c2)cc1 | -31% | 0 | -50* | 4 | -8% | i
CCOC(=O)c1sc2nc(-c3ccco3)c3c(c2c1N)CC(C)(C)OC3 | 0% | 1 | -53* | 2 | -12% | i
CN(C)CCNC(=O)c1cc2sc3ccccc3c2s1 | -62% | -24 | -71* | -12 | -6% | ?
COc1ccc(CC(=O)NCC2CCCN(Cc3cc(OC)cc(OC)c3)C2)cc1 (centres undefined) | 13% | 3 | -50* | 0 | -3% | i
O=C(CSc1nnc(-c2csc3c2CCCC3)o1)Nc1ccccc1 | -24% | 17 | -50* | 3 | 61% | i
COc1ccccc1C1=CC(=O)C[C@H](c2ccc(Cl)cc2)C1 | 9% | -17 | -54* | -6 | -22% | i
Cc1cc2c(=O)n(C)c(SCC(=O)NCC3CCCO3)nc2s1 (centres undefined) | 10% | 7 | 16 | 1 | 8% | i
O=C(c1ccccc1)c1coc2c1C(=O)c1ccccc1C2=O | -47% | -13 | -28 | -7 | -1% | i
CC(C)(C)NC(=O)CSc1nnc(-c2c[nH]c3ccccc23)o1 | 1% | 6 | 0 | 5 | -9% | i
OCCCNCc1ccc(-c2ccccc2)cc1 | -62% | -13 | -12 | -10 | -14% | .
COc1cc(C2c3c([nH]c(=O)[nH]c3=O)Nc3ccc4ccccc4c32)ccc1O (centres undefined) | 1% | 3 | -97* | -4 | -15% | i
CN(Cc1ccccc1)C(=O)c1nc2ccccn2c1CNCCCOc1cccnc1 | -34% | -56* | -15 | -16 | . | i
CC12CCC(C(=O)N3CCC(Cc4ccccc4)CC3)(C(=O)C1=O)C2(C)C (centres undefined) | ? | -11 | -102* | -6 | -17% | i
O=C(Nc1cc(S(=O)(=O)N2CCOCC2)ccc1O)c1ccc(S(=O)(=O)N2CCCCC2)cc1 | 8% | -2 | -5 | 0 | . | ?
Cc1sc2nc(CN3CCCC3)nc(Cl)c2c1C | 4% | -25 | -72* | -13 | -11% | i
CCOC(=O)C1CCN(C(=O)CSc2cc(=O)n(CC)c3ccccc23)CC1 | 6% | -79* | -10 | -22 | 10% | i
COc1ccc(Cn2c(CO)cnc2SCC(=O)Nc2cccc(NC(C)=O)c2)cc1 | 31% | -2 | 2 | -2 | 11% | i
Cc1ccc2c(c1)c1c(n2CC(O)Cn2c(C)nc3ccccc32)CCCC1 (centres undefined) | -43% | -11 | -11 | 0 | ? | 32µM*
SMILES | Integrin act MD | D3 antag | IL-1B inflam inh | D3 ag | ATXN2 expr inh | S2 tox
CCCCOc1ccccc1C(=O)Nc1nonc1-c1ccccc1 | . | . | . | 35* | . | .
CC1(Oc2cccc(C#N)c2)CCN(Cc2ccc(-c3ccccn3)cc2)C1 (centres undefined) | . | -12 | 5 | -6 | -17% | i
Cc1ccc(CNC(=O)c2ccc(F)c(S(=O)(=O)N3CCOCC3)c2)cc1 | 5% | -2 | 5 | -12 | 2% | i
Cn1nccc1-c1coc2c(C(=O)NCc3ccccc3)cccc12 | . | -18 | -10 | -2 | 1% | i
C/C(=N\Nc1ncc(Br)cn1)c1cccc([N+](=O)[O-])c1 | -12% | -3 | -73* | 2 | 11% | i
O=C(N/N=C/C(Br)=C/c1ccccc1)c1cnccn1 | -58% | -26 | -99* | -16 | -17% | ?
COc1ccc(-n2sc3c(c2=S)-c2cc(OC)ccc2NC3(C)C)cc1 | -39% | -11 | -21 | 4 | -3% | ?
O=C(c1cc(-c2ccccc2Cl)on1)N1CCN(C(=O)c2ccco2)CC1 | -10% | 98 | -29 | 0 | 18% | i
CN(CC(=O)Nc1cc(C(F)(F)F)ccc1-n1cncn1)Cc1ccccc1N1CCOCC1 | 5% | 12 | ? | 9 | 0% | ?
O=C(NCCOc1ccccc1)C(c1ccccc1)c1ccccc1 | 4% | 25 | -4 | 1 | . | i
COc1ccc(OC)c(CCNc2nc3ccccc3c3nc(-c4cccnc4)nn23)c1 | . | . | . | 0 | . | .
Cc1cc(C(=O)C[N+]2(C)CCOCC2)c(C)n1-c1ccc(Br)cc1 | -15% | -3 | -69* | 5 | 5% | i
Cc1ccc(/C=C/C(=O)c2ccccc2)cc1 | -36%[7.66 µM] | -12 | -67* | -3 | 0% | i
COc1ccccc1N1CCN(CC(O)COc2ccc3c(c2)CCC3)CC1 (centres undefined) | -23% | -67* | -64* | -5 | -14% | i
Cc1ccc(S(=O)(=O)Nc2ccc(-c3csc(-c4ccccc4)n3)cc2)cc1 | -57% | 5 | -97* | 1 | -4% | ?
O=[N+]([O-])c1cc(Br)cc(/C=N/n2cnnc2)c1O | 31% | ? | -1 | -11 | -18% | i
CC(C)(C)NC(=O)CN1C(=O)NC(c2ccccc2)(c2ccccc2)C1=O | 32% | -11 | 2 | -3 | 17% | i
COc1ccc(-c2cc(C(=O)OCC(=O)c3c(N)n(C)c(=O)n(C)c3=O)c3ccccc3n2)cc1 | -2% | 2 | -53* | -5 | 8% | i
Cn1cc(C(=O)c2cccc(Cl)c2)cc1/C=N\O | 28% | -9 | -64* | -19 | 3% | i
COc1ccccc1C(=O)Nc1ccc(N2CCCCC2)cc1 | 6% | ? | -22 | -12 | 145% | i

Screening data: PubChem, National Center for Advancing Translational Sciences (NCATS)
